# PubChem BioAssay (EPA / NIEHS)
# Calls of active or inactive are those of the source. Rule for the calls: active = hit-call score of the fitted dose curve at least 0.9, where 1 is the maximum; inactive = score below 0.9.
# Test: APR_HepG2_p53Act_1hr: Apredica 1-hour HepG2 Assay for p53 Activation (AID 2282671)
# Settings: high-content imaging, actives raise or lower the signal
# Method: APR_HepG2_1hr is a cell-based, multiplexed-readout assay that uses HepG2, a human liver cell line, with measurements taken at 1 hour after chemical dosing in a 384-well plate.APR_HepG2_p53Act_1hr is one of 10 assay component(s) measured or calculated from the APR_HepG2_1hr assay. It is designed to make measurements of dna content, a form of viability reporter, as detected with fluorescence intensity signals by HCS Fluorescent Imaging technology.Data from the assay component APR_HepG2_p53Act_1hr was analyzed into 1 assay endpoint. This assay endpoint, APR_HepG2_p53Act_1hr, was analyzed with bidirectional fitting relative to DMSO as the negative control and baseline of activity. Using a type of viability reporter, measures of protein for gain or loss-of-signal activity can be used to understand the signaling at the pathway-level as they relate to the gene TP53. Furthermore, this assay endpoint can be referred to as a primary readout, because this assay has produced multiple assay endpoints where this one serves a signaling function. To generalize the intended target to other relatable targets, this assay endpoint is annotated to the dna binding intended target family, where the subfamily is tumor suppressor.
# Cells were treated with dimethyl sulfoxide (DMSO) as a solvent control at a final concentration of 0.5% v/v or with compounds in DMSO with a resulting final DMSO concentration of 0.5% v/v. Compound treatment was done at concentrations of 0.39, 0.78, 1.56, 3.12, 6.24, 12.5, 25, 50, 100, and 200 uM in duplicate on each plate. Cells were treated with compounds for 1, 24, or 72 hr. Carbonyl […] m-chloro-phenylhydrazone (CCCP) and taxol were used as positive controls for mitochondrial function and cytoskeletal stability, respectively; DMSO served as the negative control for this experiment. Cells were fixed by the direct addition of 50 uL formaldehyde in Hank's Balanced Salt Solution (HBSS) to a final concentration of 3.7%. After incubation in the fixation medium for 30 min at room temperature (293-298 K), cells were rinsed twice with HBSS and treated with cell permeabilization buffer (16 uL of 0.5% Triton X-100) for 10 min at room temperature (293-298 K) before labeling. For mitochondrial membrane potential and mitochondrial measurements, pre-fixed cells were incubated with 50 uL of MitoTracker Red CMXRos (Invitrogen) at a concentration of 250 nM for 30 min before fixation. In the remaining cases, post-fixed cells were labeled by incubation with a multiplexed mixture of primary antibodies in HBSS for 60 min at room temperature (293-298 K) to detect immunoreactivity of c-Jun (1:500), phospho-histone H3 (1:100), phospho-histone H2A.x (1:200), p53 (1:400), alpha-tubulin (1:200) and Hoechst 33342 (2 ug/mL). Cells were labeled for multiplexed imaging on two separate plates: a) Hoechst 33342, MitoTracker Red, phospho-histone H3, and alpha-tubulin, and b) Hoechst 33342, phospho-histone H2A.x, and c-Jun. A final rinse with HBSS (50 uL) was performed before analysis. The primary and secondary antibodies for the proteins were phospho-histone H3 (rabbit anti-phospho-histone H3 and FITC-donkey anti-rabbit IgG), phospho-histone H2A.x (mouse anti-phospho-histone H2A.x and FITC-donkey anti-mouse IgG), c-Jun (rabbit anti-phospho-c-Jun and Cy3-donkey anti-rabbit IgG), p53 (sheep anti-p53 and Cy5-donkey anti-sheep IgG), alpha-tubulin (mouse anti-alpha-tubulin and Cy5-donkey anti-mouse IgG). These antibodies are available as the CellCiphr HepG2 assay kit (Millipore).Digital images of each well were captured using a Cellomics ArrayScan VTI (Thermo Scientific Cellomics) (0.8 NA objective, 0.63x optical coupler, and XF-93 filter set) at 20x magnification. The images were acquired using the autofocus feature of the ArrayScan instrument, which entails the following steps. First, the camera focuses on channel 1 (Hoechst 33342), where nuclei are identified. Second, a Z offset of 1 um is used for capturing mitochondria (MitoTracker Red). […]
row,SMILES,outcome
1,CO/N=C(/C1=NOCCO1)c1ccccc1Oc1ncnc(Oc2ccccc2Cl)c1F,inactive
2,CCCCOCN(C(=O)CCl)c1c(CC)cccc1CC,inactive
3,CCN(CC)c1nc(C)cc(OP(=S)(OC)OC)n1,inactive
4,O=c1n(Cl)c(=O)n(Cl)c(=O)n1Cl,inactive
5,Nc1c(Cl)c(F)nc(OCC(=O)O)c1Cl,inactive
6,CSC(=O)c1c(C(F)F)nc(C(F)(F)F)c(C(=O)SC)c1CC(C)C,inactive
7,CCCN(CC)CC1COC2(CCC(C(C)(C)C)CC2)O1 (stereo not given),inactive
8,CN/C(=N\[N+](=O)[O-])NCc1cnc(Cl)s1,inactive
9,CCOP(=O)(OCC)Oc1nc(Cl)c(Cl)cc1Cl,inactive
10,CC(C)N1C(=O)c2ccccc2NS1(=O)=O,inactive
11,O=C1C2CC=CCC2C(=O)N1SC(Cl)(Cl)Cl (stereo not given),inactive
12,CC1(C)C(C=C(Cl)Cl)C1C(=O)OC(C#N)c1cccc(Oc2ccccc2)c1 (stereo not given),inactive
13,CCNP(=S)(OC)O/C(C)=C/C(=O)OC(C)C (stereo not given),inactive
14,N#Cc1c(Cl)cccc1Cl,inactive
15,Nc1c(Cl)c(Cl)nc(C(=O)O)c1Cl,inactive
16,CCOc1nc(F)cc2nc(S(=O)(=O)Nc3c(Cl)cccc3Cl)nn12,inactive
17,COc1cc(OC)nc(NC(=O)NS(=O)(=O)c2ncccc2OCC(F)(F)F)n1,inactive
18,COP(=S)(OC)SCn1nnc2ccccc2c1=O,inactive
19,CCOC(=O)C(C)OC(=O)c1cc(Oc2ccc(C(F)(F)F)cc2Cl)ccc1[N+](=O)[O-] (stereo not given),inactive
20,CCOc1nc(C(Cl)(Cl)Cl)ns1,inactive

row,SMILES,outcome
1,Nc1cnn(-c2ccccc2)c(=O)c1Cl,inactive
2,CC(C)Nc1nc(Cl)nc(NC(C)C)n1,inactive
3,CCCC(=NOCC)C1=C(O)CC(CC(C)SCC)CC1=O (stereo not given),inactive
4,C=CCOC(=O)C(C)(C)OC(=O)c1cc(-n2c(=O)cc(C(F)(F)F)n(C)c2=O)ccc1Cl,inactive
5,CNC(=O)Oc1cccc2ccccc12,inactive
6,CCC(C)n1c(=O)[nH]c(C)c(Br)c1=O (stereo not given),inactive
7,CS(=O)(=O)c1cc(C(F)(F)F)ccc1C(=O)c1cnoc1C1CC1,inactive
8,Cn1c(-c2ccccc2)cc(-c2ccccc2)[n+]1C,inactive
9,CC(C)C1(C)N=C(c2ncccc2C(=O)O)NC1=O (stereo not given),inactive
10,O=C(Nc1ccccc1-c1ccc(Cl)cc1)c1cccnc1Cl,inactive
11,O=P(O)(O)CCCl,inactive
12,CC1(C)CON(Cc2ccccc2Cl)C1=O,inactive
13,COCC(=O)N(c1c(C)cccc1C)C(C)C(=O)OC (stereo not given),inactive
14,C=C(C)CN(CC)c1c([N+](=O)[O-])cc(C(F)(F)F)cc1[N+](=O)[O-],inactive
15,Cc1ccc(N=CN(C)C=Nc2ccc(C)cc2C)c(C)c1,inactive
16,COCC(C)N(C(=O)CCl)c1c(C)csc1C (stereo not given),inactive
17,CCCCC(O)(Cn1cncn1)c1ccc(Cl)cc1Cl (stereo not given),inactive
18,COC(=O)c1c(C(F)F)nc(C(F)(F)F)c(C2=NCCS2)c1CC(C)C,inactive
19,CN=C=S,inactive
20,CCN(CC)C(=O)C(C)Oc1cccc2ccccc12 (stereo not given),inactive
